The record followed here is PubChem BioAssay (EPA / NIEHS).

Activity calls are given as the source filed them. Rule for the calls: active = hit-call score of the fitted dose curve at least 0.9, where 1 is the maximum; inactive = score below 0.9.

Read-out in the experiment: Interleukin 6 (IL6), IL6 (gene 3569)
Nature of the experiment: LTEA_HepaRG_IL6: Life Technologies and Expression Analysis (LTEA) Assay for Interleukin 6 (IL6) using HepaRG (AID 2283509). To be noted: mRNA level, 48 h; actives raise or lower the signal. As for the experimental part:
LTEA_HepaRG is a cell based, multiplexed-readout assay that uses HepaRG, a human liver cell line, with measurements taken at 48 hours after chemical dosing on a 96-well plate.LTEA_HepaRG_IL6 is one of 102 assay component(s) measured in the LTEA HepaRG cell culture assay. It is a marker of Inflammation.Data from the assay component LTEA_HepaRG_IL6 was analyzed into 1 endpoint. This assay endpoint, LTEA_HepaRG_IL6, was analyzed with bidirectional fitting relative to DMSO as the negative control and baseline of activity. Using a type of inducible reporter, measures of mRNA induction for gain or loss-of-signal activity can be used to understand regulation of transcription factor activity. To generalize the intended target to other relatable targets, this assay endpoint is annotated to the cytokine intended target family, where the subfamily is interleukins.
A total of 1060 chemcials from the ToxCast library were tested in eight-point concentration-response experiments. Cell culture and cytotoxicity assays were conducted at Thermo Fisher Scientific's Custom Services facility (Madison, WI). A single lot of human HepaRG cells (Thermo Fisher Scientific, Frederick, MD) was used for the cell culture experiments. 96-well format collagen type I coated plates of human HepaRG cells were prepared using established methods. Briefly, cryopreserved HepaRG cells were thawed, plated at a density of approximately 100,000 cells/well in HepaRG Thaw, Plate, and General Purpose media (HPRG770, Thermo Fisher Scientific), and incubated for 48 hours. 0.5% DMSO was selected as vehicle control to balance the requisite need of DMSO in HepaRG cultures to maintain differentiation (for example, baseline metabolism, proportions of hepatocytes vs. cholangiocytes), while enabling further hepatic receptor pathway activation (for example, PXR and CAR) in response to chemical exposure. 48 hours after plating, the culture medium was replaced with HepaRG Serum-Free Incudtion Media. Cells were exposed to each test chemical in duplicate and maintained in CO2 incubators for another 48 hours. Chemical plates were thawed to room temperature and 200x concentrations of treatment groups were prepared. 8-point conentration-reponse curves were made with the highest exposure at 100 uM, followed by half-log dilutions, all in 0.5% DMSO. Each test plate contained variouse controls, induction positive controls (1mM phenobarbital), cytotoxicity positive controls ([…] aflatoxin B1), vehicle controls (0.5% DMSO), and total lysis controls (0.5% DMSO). Cell morphology images were taken using an Essen IncuCyte FLR automated microscope, with six 96-well plates imaged in about 24 minutes. Images were captured and exported and JPEG files. Spent culture media was transfered to black-well plates for the LDH assay, and remaining media was sorted at -80 C for later use. Cells were treated with RLT buffer and frozen until shipped for gene expression analysis. Total RNA was isolated from the cell suspension in 75 uL of Buffer RLT (Qiagen, Germantown, MD 20874) by Quintiles/Expression Analysis (Durham, NC) using a custom isolation procedure. Total RNA from each plate well was transferred to a preamplification plate. Fluidigm's 96.96 Dynamic ArrayTM (Fluidigm, Amsterdam, the Netherlands) technology was used for gene expression analyses by quantitative reverse transcription polymerase chain reaction (qRT-PCR, performed by Quintiles/Expression Analysis, Durham, NC)89. Standard TaqManTM Assays (Applied Biosystems/ThermoFisher Scientific, Foster City, CA) were used to assess the expression of 93 genes selected based on their selectivity and sensitivity to important hepatic receptors known to be modulated by environmental chemicals; importance in human hepatocyte functionality; and hepatotoxicity. […]
As usually defined, the AC50 is the midpoint of the concentration-response curve, whichever way the signal moves. In the case of `COc1ccc2cc(S(=O)(=O)N[C@H](CC(=O)N[C@H](Cc3ccc(CN4[C@H](C)CCC[C@@H]4C)cc3)C(=O)N(C)C(C)C)c3ccc4c(c3)OCO4)ccc2c1`, the concentration at half-maximal activity (AC50) was 30.9 µM (active). The same measure, in the same setting: the figure for `CC(C)(c1cc(Br)c(O)c(Br)c1)c1cc(Br)c(O)c(Br)c1` is 75.5 µM (active). Take `CN1C(=O)CC[C@H]1c1cccnc1`: the call was inactive. Turning to `COc1cc(C(=O)NC2CCN(C)CC2)ccc1Nc1ncc2c(n1)N(C1CCCC1)CC(F)(F)C(=O)N2C`, the AC50 was 25.2 µM (active). For `CCCC(=O)OCCC(C)C`, the result was inactive.

For the compound `CCCCCCCCCCCC[N+](C)(C)C`, the AC50 was 77.8 µM (active).

Regarding `NCc1cccc(C2CCN(C(=O)c3ccc(C#Cc4ccccc4F)o3)CC2)c1`, the call was inactive.

As to `c1ccc2ccccc2c1`, the outcome was inactive. On to `CC(C)(C)c1csc(-c2cc3cc(OCc4ccccc4CC(=O)O)ccc3o2)n1`, for which the half-maximal activity concentration (AC50) was 81.3 µM (active). In the case of `CCCCCc1ccc(N)cc1`, the compound was classed as inactive. In the case of `CCCCCCCC[Si](OCC)(OCC)OCC`, the compound was called inactive.

On to `O=C(O)Cc1cc(I)c(Oc2ccc(O)c(I)c2)c(I)c1`, for which the AC50 is 80.4 µM (active). As for `Clc1cc(Cl)c2c(c1)N=C1CCCCCN1C2`, the compound was classed as inactive. Turning to `O=c1ccc2ccccc2o1`, the compound was called inactive. With `CCN(CC)C(=O)c1cc(S(=O)(=O)Cc2ccccc2)c(N2CCC(c3ccccc3)CC2)cc1N(CC)CCN(C)C`, the half-maximal activity concentration (AC50) was 36.3 µM (active). For `Cc1c2ccccc2c(C)c2c1ccc1ccccc12`, the half-maximal activity concentration (AC50) is 83 µM (active). For the compound `CCCOC(=O)c1cc(O)c(O)c(O)c1`, the compound was called inactive. Consider `CC[C@H](NC(=O)c1cc(F)ccc1NS(=O)(=O)c1cccc2cccnc12)c1ccccc1`, for which the compound was called inactive. As for `CCCCCCCCCC(=O)O`, the call was inactive. In the case of `O=C(O)c1ccccc1C(=O)OCc1ccccc1`, the result was inactive. In the case of `CCCCCCCCCCCO`, the result was inactive. With `CN(C)c1ccc(C(=C2C=CC(=[N+](C)C)C=C2)c2ccc(N(C)C)cc2)cc1`, the AC50 was 6.98 µM (active). Still for that read-out and setting: the figure for `NC(=O)c1nc(-c2cccc(-c3cc(F)ccc3OCC(F)(F)C(F)(F)F)c2)n[nH]1` is 78.6 µM (active).

Regarding `COc1cccc([C@H](O)C2CCN(CCc3ccc(F)cc3)CC2)c1OC`, the result was inactive. With `CC(C)(O)c1ccc(CNC(=O)c2cccnc2Oc2ccc3nonc3c2)cc1`, the call was inactive. In the case of `O=C1CCC(C2CCCCC2)CC1`, the compound was called inactive.

In the case of `Oc1ccccc1`, the compound was called inactive. The same measure, in the same setting: as for `CCO[Si](CCCNC(N)=O)(OCC)OCC`, the entry is “inactive”; as for `O=c1c(-c2ccc(O)cc2)coc2cc(O)cc(O)c12`, “inactive”. Take `CC(=O)N1CCN(c2ccc(OC[C@H]3CO[C@](Cn4ccnc4)(c4ccc(Cl)cc4Cl)O3)cc2)CC1`: the AC50 was 31.2 µM (active). On to `CC1=CC(=O)/C(=C(/C)O)C(=O)O1`, for which the compound was classed as inactive. Same read-out and setting: as for `Cc1cc2c(cc1C(F)(F)F)N(C(=O)Nc1ccc(Oc3cccnc3C)nc1)CC2`, the entry is “inactive”; as for `O=C1O[C@H]([C@@H](O)CO)C(O)=C1O`, “inactive”; as for `CCCCCCCCCCCCO`, “inactive”. `O=C(O)c1ccccc1-n1cc(C(=O)O)c(=O)c2cc(Nc3c(F)cc(F)cc3Cl)c(Cl)cc21`: the call was inactive. In the case of `CCOC(=O)O[C@H](C)OC(=O)c1ccc2c(c1)cc(C(=O)NC1CCN(C(C)C)CC1)n2Cc1cc(-c2ccc(Cl)s2)on1`, the compound was called inactive. Take `Cc1ncc(CO)c(CO)c1O`: the compound was called inactive.

Turning to `CCCCCCCCN(C)CCCCCCCC`, the call was inactive. Still for that read-out and setting: the entry for `O=C=NCCCCCCN=C=O` is “inactive”. Consider `CN1C(=O)N(c2ccccc2Br)Cc2cnc(Nc3ccc4c(c3)OCC(CO)O4)nc21` (stereo not given), for which the half-maximal activity concentration (AC50) is 11.6 µM (active).
